Results on 38 compounds are retold here after PubChem BioAssay (EPA / NIEHS).

What is called AC50 is the concentration at which the activity in the assay is half-maximal.

Molecules are shown by their SMILES. Calls of active or inactive are those of the source. Rule for the calls: active = hit-call score of the fitted dose curve at least 0.9, where 1 is the maximum; inactive = score below 0.9.

One test in a line: ATG_AP_2_CIS: Attagene CIS-FACTORIAL HepG2 Assay for human Activator Protein 2 (AP-2) (AID 2282932). The settings on record: HepG2 AP-2 cis-reporter, Attagene transcription factor profiling; actives raise or lower the signal. Put shortly: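 HepG2, transient MRTU transfection, cis-regulated reporters; 24 h compound exposure; RNA isolated, RT-PCR, 6-FAM labelling, HpaI digest, CE fluorescence. DMSO = negative control/baseline, bidirectional fit.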
With `CCOC(=O)CC(C)O` (stereo unspecified), the compound was called inactive.

Consider `CCCC(=O)OCCc1ccccc1`, for which the call was inactive.

Turning to `CC1(C)O[C@@H]2[C@@H](CO[C@@]3(COS(N)(=O)=O)OC(C)(C)O[C@@H]23)O1`, the compound was classed as inactive.

With `[Cl][Au]([Cl])[Cl]`, the compound was called inactive.

Take `CCCCCC(C=O)=Cc1ccccc1`: the compound was classed as inactive.

As to `C=CC(C)C#N` (stereo unspecified), the compound was classed as inactive.

For the compound `C[C@H]1O[C@@H](O[C@H]2[C@@H](O)C[C@H](O[C@H]3[C@@H](O)C[C@H](O[C@H]4CC[C@@]5(C)[C@H](CC[C@@H]6[C@@H]5C[C@@H](O)[C@]5(C)[C@@H](C7=CC(=O)OC7)CC[C@]65O)C4)O[C@@H]3C)O[C@@H]2C)C[C@H](O)[C@@H]1O`, the AC50 was 0.0857 µM (active).

Take `ClC(c1ccccc1)(c1ccccc1)c1ccccc1`: the compound was called inactive.

`O=c1c(O)c(-c2ccc(O)cc2)oc2cc(O)cc(O)c12`: the compound was classed as inactive.

With `CN1CCOCC1`, the call was inactive.

As to `CC/C=C\CC/C=C/CO`, the compound was classed as inactive.

In the case of `CS(=O)(=O)c1ccc(C2=C(c3ccccc3)C(=O)OC2)cc1`, the outcome was inactive.

Take `CC1C2CC(CC2C2CCCC(O)C2)C1(C)C` (stereo unspecified): the compound was classed as inactive.

In the case of `COC(=O)Nc1ccc(Cl)c(Cl)c1`, the compound was classed as inactive.

Regarding `CC(O)C1CCCCC1` (stereo unspecified), the call was inactive.

In the case of `Oc1c(Cl)cc(Cl)c(Cl)c1Cc1c(O)c(Cl)cc(Cl)c1Cl`, the AC50 is 1.98 µM (active).

On to `N#Cc1ccc(CC(=O)c2cccc(C(F)(F)F)c2)cc1`, for which the result was inactive.

Take `COS(=O)(=O)O`: the compound was classed as inactive.

Take `CCCCCCOC(=O)CCC`: the compound was classed as inactive.

As to `COC(C)(C)CCCC(C)CC=O` (stereo unspecified), the call was inactive.

In the case of `CSCCC=O`, the compound was called inactive.

Regarding `Brc1ccc(Br)c(Br)c1`, the result was inactive.

Regarding `Cc1cc(C)nc(NS(=O)(=O)c2ccc(N)cc2)n1`, the outcome was inactive.

On to `CCOCCOCCOCC`, for which the call was inactive.

As to `C=C1C[C@]23C[C@@]1(O)CC[C@H]2[C@@]12C=C[C@H](O)[C@@](C)(C(=O)O1)[C@H]2[C@@H]3C(=O)O`, the outcome was inactive.

With `OCc1cccc(Oc2ccccc2)c1`, the result was inactive.

On to `C=CCN(CC=C)CC=C`, for which the result was inactive.

In the case of `CC(C)(N=C=O)c1cccc(C(C)(C)N=C=O)c1`, the outcome was inactive.

As for `C[Si]1(C)O[Si](C)(C)O[Si](C)(C)O1`, the outcome was inactive.

As to `CCOc1ccccc1O`, the compound was called inactive.

Regarding `Cc1cc(=O)oc2cc(N(C)C)ccc12`, the call was inactive.

Turning to `CCCCOCC`, the result was inactive.

For `C1CCCCC1`, the compound was classed as inactive.

Regarding `CC1=CC[C@@]23C[C@@H]1C(C)(C)[C@@H]2CC[C@H]3C`, the compound was classed as inactive.

On to `O=C1NC2NC(=O)NC2N1` (stereo unspecified), for which the result was inactive.

In the case of `Nc1ccc(NCCO)c([N+](=O)[O-])c1`, the result was inactive.

With `CC(C)(CO)[C@@H](O)C(=O)NCCC(=O)O`, the compound was called inactive.

For `C[Si](C)(C)O[Si](C)(C)C`, the compound was called inactive.

A further test in a line: ATG_BRE_CIS: Attagene CIS-FACTORIAL HepG2 Assay for human Bone Morphogenetic Protein (BMP) Response Element (BRE) (AID 2282933). The settings on record: HepG2 BMP response element reporter, Attagene transcription factor profiling; actives raise or lower the signal. A digest of the protocol:
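Endogenous transcription factor activity at a BMP response element was monitored in transfected HepG2 cells 24 h after dosing. Fluorescent RT-PCR products were resolved by capillary electrophoresis, and activity was fitted in both directions versus DMSO.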
As to `CCOC(=O)CC(C)O` (stereo unspecified), the call was inactive.

For `CCCC(=O)OCCc1ccccc1`, the result was inactive.

As to `CC1(C)O[C@@H]2[C@@H](CO[C@@]3(COS(N)(=O)=O)OC(C)(C)O[C@@H]23)O1`, the call was inactive.

On to `[Cl][Au]([Cl])[Cl]`, for which the outcome was inactive.

Take `CCCCCC(C=O)=Cc1ccccc1`: the outcome was inactive.

With `C=CC(C)C#N` (stereo unspecified), the result was inactive.

As to `C[C@H]1O[C@@H](O[C@H]2[C@@H](O)C[C@H](O[C@H]3[C@@H](O)C[C@H](O[C@H]4CC[C@@]5(C)[C@H](CC[C@@H]6[C@@H]5C[C@@H](O)[C@]5(C)[C@@H](C7=CC(=O)OC7)CC[C@]65O)C4)O[C@@H]3C)O[C@@H]2C)C[C@H](O)[C@@H]1O`, the result was inactive.

As for `ClC(c1ccccc1)(c1ccccc1)c1ccccc1`, the compound was called inactive.

Consider `O=c1c(O)c(-c2ccc(O)cc2)oc2cc(O)cc(O)c12`, for which the result was inactive.

With `CN1CCOCC1`, the compound was classed as inactive.

In the case of `CC/C=C\CC/C=C/CO`, the result was inactive.

Take `CS(=O)(=O)c1ccc(C2=C(c3ccccc3)C(=O)OC2)cc1`: the outcome was inactive.

Turning to `CC1C2CC(CC2C2CCCC(O)C2)C1(C)C` (stereo unspecified), the compound was classed as inactive.

For `COC(=O)Nc1ccc(Cl)c(Cl)c1`, the call was inactive.

For the compound `CC(O)C1CCCCC1` (stereo unspecified), the compound was classed as inactive.

As for `Oc1c(Cl)cc(Cl)c(Cl)c1Cc1c(O)c(Cl)cc(Cl)c1Cl`, the AC50 is 5.37 µM (active).

For the compound `N#Cc1ccc(CC(=O)c2cccc(C(F)(F)F)c2)cc1`, the AC50 is 128 µM (active).

`COS(=O)(=O)O`: the compound was called inactive.

Take `CCCCCCOC(=O)CCC`: the compound was classed as inactive.

In the case of `COC(C)(C)CCCC(C)CC=O` (stereo unspecified), the result was inactive.

On to `CSCCC=O`, for which the result was inactive.

Turning to `Brc1ccc(Br)c(Br)c1`, the result was inactive.

As to `Cc1cc(C)nc(NS(=O)(=O)c2ccc(N)cc2)n1`, the result was inactive.

In the case of `CCOCCOCCOCC`, the compound was classed as inactive.

In the case of `C=C1C[C@]23C[C@@]1(O)CC[C@H]2[C@@]12C=C[C@H](O)[C@@](C)(C(=O)O1)[C@H]2[C@@H]3C(=O)O`, the call was inactive.

For the compound `OCc1cccc(Oc2ccccc2)c1`, the result was inactive.

Turning to `C=CCN(CC=C)CC=C`, the call was inactive.

As to `CC(C)(N=C=O)c1cccc(C(C)(C)N=C=O)c1`, the result was inactive.

In the case of `C[Si]1(C)O[Si](C)(C)O[Si](C)(C)O1`, the call was inactive.

For the compound `CCOc1ccccc1O`, the call was inactive.

Turning to `Cc1cc(=O)oc2cc(N(C)C)ccc12`, the compound was classed as inactive.

For the compound `CCCCOCC`, the result was inactive.

As for `C1CCCCC1`, the outcome was inactive.

On to `CC1=CC[C@@]23C[C@@H]1C(C)(C)[C@@H]2CC[C@H]3C`, for which the result was inactive.

Turning to `O=C1NC2NC(=O)NC2N1` (stereo unspecified), the compound was called inactive.

As to `Nc1ccc(NCCO)c([N+](=O)[O-])c1`, the result was inactive.

For the compound `CC(C)(CO)[C@@H](O)C(=O)NCCC(=O)O`, the compound was called inactive.

Consider `C[Si](C)(C)O[Si](C)(C)C`, for which the compound was classed as inactive.
